Experimental data: PubChem BioAssay AID1159580 (chemical genetic matrix, 2015)
Among all 5,500 compounds or so, about 2,000 (36%) were called active. About 18% were inconclusive and are not listed. Cut-off read from the data, not from the text of the source: active = normalized growth mostly below about 0.91 (no sharp cut-off); inconclusive = no clear call, values can overlap the other calls; inactive = mostly above about 0.92. The list shows a part of the results.

Assay: chemical genetic growth profiling, strain panel (AID 1159580);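 note: tested at 20 µM; growth read once vehicle control cultures reached saturation at 30 °C; 1 = growth at the plate median or of vehicle wells; lower values mean less growth of the strain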
Conditions: growth OD

COc1ccc(C(=O)c2ccccc2)c(O)c1
normalized growth (S. cerevisiae deletion strains, locus YNL071W, strain lat1, stronger effect = lower value): 0.538 (active) | normalized growth (S. cerevisiae deletion strains, locus YNL128W, strain TEP1, stronger effect = lower value): 0.934 (inactive) | normalized growth (S. cerevisiae deletion strains, locus YNL153C, strain GIM3, stronger effect = lower value): 0.937 (inactive) | normalized growth (S. cerevisiae deletion strains, locus YNL183C, strain NPR1, stronger effect = lower value): 0.851 (inactive) | normalized growth (S. cerevisiae deletion strains, locus YNL209W, strain ssb2, stronger effect = lower value): 0.906 (active) | normalized growth (S. cerevisiae deletion strains, locus YNL233W, strain BNI4, stronger effect = lower value): 0.833 (active) | normalized growth (S. cerevisiae deletion strains, locus YNL248C, strain rpa49, stronger effect = lower value): 0.639 (active) | normalized growth (S. cerevisiae deletion strains, locus YNL250W, strain rad50, stronger effect = lower value): 0.915 (inactive) | normalized growth (S. cerevisiae deletion strains, locus YNL271C, strain bni1, stronger effect = lower value): 0.882 (active) | normalized growth (S. cerevisiae deletion strains, locus YNL298W, strain CLA4, stronger effect = lower value): 0.859 (active) | normalized growth (S. cerevisiae deletion strains, locus YNL307C, strain MCK1, stronger effect = lower value): 0.538 (active) | normalized growth (S. cerevisiae deletion strains, locus YNL322C, strain KRE1 (second series), stronger effect = lower value): 0.862 (active) | normalized growth (S. cerevisiae deletion strains, locus YNL322C, strain KRE1, stronger effect = lower value): 0.93 (inactive) | normalized growth (S. cerevisiae deletion strains, locus YNR049C, strain mso1, stronger effect = lower value): 0.838 (active) | normalized growth (S. cerevisiae deletion strains, locus YNR052C, strain pop2, stronger effect = lower value): 0.923 (inactive) | normalized growth (S. cerevisiae deletion strains, locus YOL006C, strain TOP1, stronger effect = lower value): 0.474 (active) | normalized growth (S. cerevisiae deletion strains, locus YOL012C, strain htz1): 1.24 (inactive) | normalized growth (S. cerevisiae deletion strains, locus YOL147C, strain pex11, stronger effect = lower value): 0.846 (active) | normalized growth (S. cerevisiae deletion strains, locus YOR001W, strain rrp6, stronger effect = lower value): 0.712 (active) | normalized growth (S. cerevisiae deletion strains, locus YOR061W, strain CKA2, stronger effect = lower value): 0.936 (inactive) | normalized growth (S. cerevisiae deletion strains, locus YOR069W, strain VPS5, stronger effect = lower value): 0.959 (inactive) | normalized growth (S. cerevisiae deletion strains, locus YOR070C, strain gyp1, stronger effect = lower value): 0.857 (active) | normalized growth (S. cerevisiae deletion strains, locus YOR080W, strain dia2, stronger effect = lower value): 0.867 (active) | normalized growth (S. cerevisiae deletion strains, locus YOR083W, strain WHI5, stronger effect = lower value): 0.73 (active) | normalized growth (S. cerevisiae deletion strains, locus YOR106W, strain vam3, stronger effect = lower value): 0.682 (active) | normalized growth (S. cerevisiae deletion strains, locus YOR136W, strain idh2, stronger effect = lower value): 0.912 (active) | normalized growth (S. cerevisiae deletion strains, locus YOR144C, strain elg1, stronger effect = lower value): 0.897 (active) | normalized growth (S. cerevisiae deletion strains, locus YOR184W, strain ser1, stronger effect = lower value): 0.476 (active) | normalized growth (S. cerevisiae deletion strains, locus YOR231W, strain MKK1, stronger effect = lower value): 0.878 (inactive) | normalized growth (S. cerevisiae deletion strains, locus YOR265W, strain rbl2, stronger effect = lower value): 0.845 (active) | normalized growth (S. cerevisiae deletion strains, locus YOR270C, strain vph1, stronger effect = lower value): 0.419 (active) | normalized growth (S. cerevisiae deletion strains, locus YOR290C, strain snf2, stronger effect = lower value): 0.784 (active) | normalized growth (S. cerevisiae deletion strains, locus YOR316C, strain cot1, stronger effect = lower value): 0.903 (active) | normalized growth (S. cerevisiae deletion strains, locus YPL051W, strain arl3, stronger effect = lower value): 0.647 (active) | normalized growth (S. cerevisiae deletion strains, locus YPL055C, strain LGE1, stronger effect = lower value): 0.773 (inactive) | normalized growth (S. cerevisiae deletion strains, locus YPL078C, strain atp4, stronger effect = lower value): 0.599 (active) | normalized growth (S. cerevisiae deletion strains, locus YPL106C, strain sse1, stronger effect = lower value): 0.845 (active) | normalized growth (S. cerevisiae deletion strains, locus YPL240C, strain hsp82, stronger effect = lower value): 0.858 (active) | normalized growth (S. cerevisiae deletion strains, locus YPL241C, strain CIN2, stronger effect = lower value): 0.94 (inactive) | normalized growth (S. cerevisiae deletion strains, locus YPL256C, strain CLN2, stronger effect = lower value): 0.818 (active) | normalized growth (S. cerevisiae deletion strains, locus YPR119W, strain clb2, stronger effect = lower value): 0.888 (active) | normalized growth (S. cerevisiae deletion strains, locus YPR141C, strain kar3, stronger effect = lower value): 0.892 (active) | normalized growth (S. cerevisiae deletion strains, locus YPR163C, strain tif3, stronger effect = lower value): 0.844 (active) | normalized growth (S. cerevisiae deletion strains, locus YPR167C, strain met16, stronger effect = lower value): 0.898 (active) | normalized growth (S. cerevisiae deletion strains, strain wtn01, stronger effect = lower value): 0.872 (active) | normalized growth (S. cerevisiae strains, strain wild type, stronger effect = lower value): 0.911 (inactive)
